Data as given in PubChem BioAssay.
Inconclusive results are not listed. Calls of active or inactive are those of the source.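 The calls were made as follows, unless noted: active = RAM network inhibition above 8.4% in each of two replicates, 3 SD over the compound average; inconclusive = above 8.4% inhibition in only one replicate; inactive = 8.4% inhibition or less in each replicate.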

What was measured:
[1] = reducers of endogenous Her2 protein level, primary screen, SKBR3 breast tumor cells, AlphaScreen, ATP viability (AID 461;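 active = Her2 level under about 52% in both replicate screens, with viability over 70% of control, limit read from the data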;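 as to Her2 level: lower value means less Her2 protein in the cells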;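 as to viability: percent of carrier control wells set as 100% viability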); conditions: 18-24 h, measured here: SKBR3 viability, ATP luminescence, at 10 µM
[2] = target: Receptor tyrosine-protein kinase erbB-2 (Homo sapiens) (UniProt P04626); assay: as above; conditions: 18-24 h, at 10 µM, stronger effect = lower value
Chain of Receptor tyrosine-protein kinase erbB-2 (Homo sapiens) (P04626 whole entry, looked up): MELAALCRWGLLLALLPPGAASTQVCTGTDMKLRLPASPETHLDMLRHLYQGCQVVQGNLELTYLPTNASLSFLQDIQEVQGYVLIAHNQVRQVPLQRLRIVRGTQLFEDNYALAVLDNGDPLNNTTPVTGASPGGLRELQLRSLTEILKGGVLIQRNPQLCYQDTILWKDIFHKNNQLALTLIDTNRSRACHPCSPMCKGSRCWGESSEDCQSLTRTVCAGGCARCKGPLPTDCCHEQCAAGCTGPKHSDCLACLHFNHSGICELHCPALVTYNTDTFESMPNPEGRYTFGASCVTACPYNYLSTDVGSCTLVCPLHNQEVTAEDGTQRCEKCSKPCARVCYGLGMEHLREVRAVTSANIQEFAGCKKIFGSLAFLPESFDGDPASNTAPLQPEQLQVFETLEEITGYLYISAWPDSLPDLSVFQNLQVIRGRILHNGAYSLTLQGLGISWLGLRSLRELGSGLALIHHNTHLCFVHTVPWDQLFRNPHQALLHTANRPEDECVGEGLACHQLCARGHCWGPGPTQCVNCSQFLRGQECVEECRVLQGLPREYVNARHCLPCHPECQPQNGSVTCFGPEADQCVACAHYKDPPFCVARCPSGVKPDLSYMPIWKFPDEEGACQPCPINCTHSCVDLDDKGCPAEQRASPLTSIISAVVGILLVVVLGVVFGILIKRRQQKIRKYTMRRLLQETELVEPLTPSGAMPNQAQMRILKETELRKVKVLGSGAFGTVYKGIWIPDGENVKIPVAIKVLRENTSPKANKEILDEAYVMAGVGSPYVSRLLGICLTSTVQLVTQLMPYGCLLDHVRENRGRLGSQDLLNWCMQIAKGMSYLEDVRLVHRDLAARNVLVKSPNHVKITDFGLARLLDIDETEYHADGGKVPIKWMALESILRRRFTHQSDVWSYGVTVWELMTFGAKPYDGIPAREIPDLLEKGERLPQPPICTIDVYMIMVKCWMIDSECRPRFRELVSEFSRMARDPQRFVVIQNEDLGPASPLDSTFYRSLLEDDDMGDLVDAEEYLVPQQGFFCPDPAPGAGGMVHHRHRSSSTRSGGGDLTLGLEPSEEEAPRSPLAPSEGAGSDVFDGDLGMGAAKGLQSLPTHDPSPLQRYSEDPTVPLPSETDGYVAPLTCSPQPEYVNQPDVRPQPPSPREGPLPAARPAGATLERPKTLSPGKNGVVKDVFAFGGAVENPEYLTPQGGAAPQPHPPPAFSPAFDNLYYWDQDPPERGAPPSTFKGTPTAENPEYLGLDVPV

[3] = SK-BR-3 cell growth inhibitors, pilot screen, 24 h, human (AID 572;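 active = viability at or below 10% of carrier control in both of two separate runs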;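 also: compound exposure lasted between 18 and 24 h rather than exactly 24 h; 100% = carrier-treated control wells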); conditions: SK-BR-3 viability, CellTiter-Glo luminescence, at 10 µM, stronger effect = lower value
[4] = HUVEC growth inhibition – cell-based, human, primary screen (AID 575;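 active = viability at or below 30% in both replicate assays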;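 also: 100% = median of untreated cell wells with 0.1% DMSO on each plate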); conditions: HUVEC proliferation, CellTiter-Glo luminescence, 72 h; at 10 µM; stronger effect = lower value
[5] = growth inhibitors of H69AR lung tumor, primary screen, human, duplicate replicates (AID 580;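 active = viability at or under a set limit in both replicates, limit being median viability minus 3 SD, cut at about 48% in these data, passing the limit was not always enough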;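 also: 100% = mean luminescence of untreated wells and 0% = no signal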); conditions: H69AR lung tumor cells viability, ATP luminescence, 72 h; at 10 µM; stronger effect = lower value
[6] = reversal of MRP1-mediated doxorubicin resistance, pilot screen, H69AR cells, doxorubicin co-treatment (AID 601;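 active = viability loss from added drug above about 55%, and viability with drug at most 40%, in both replicates, limit read from the data, passing the limit was not always enough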); conditions: CellTiter-Glo, 72 h, at 10 µM; for differential viability (reversal): stronger effect = higher value
[7] = 384-well plate pilot, post-Golgi transport modulator project, inhibition of yeast transport mutant growth (AID 636; in the data active = inhibition above about 31%); conditions: absorbance 615 nm, about 18 h, stronger effect = higher value
[8] = growth suppression of yeast trafficking mutant, preliminary HTS, modulators of trafficking downstream of Golgi apparatus project, 1536-format plate, OD 615 nm (AID 637; in the data active = inhibition above about 30%); conditions: yeast transport mutant growth, absorbance 615 nm, 18 h; stronger effect = higher value
[9] = OD615 S. cerevisiae growth inhibition, permissive medium, pilot counter-assay, permissive growth control for S. cerevisiae lifespan shortening project (AID 705;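 active = growth inhibition above 25% in both replicates, a cutoff set 3 SD above the mean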); conditions: OD615, 24 h, at 10 µM, stronger effect = higher value
[10] = Restrictive medium S. cerevisiae growth inhibition, OD615, pilot screen of yeast lifespan reduction project, restrictive growth control (AID 706;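 active = growth inhibition above a set limit, 3 SD over mean compound inhibition, in both replicates, cut at about 43% in these data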;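 also: modified DeaD lifespan yeast strain shifted to restrictive glucose medium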); conditions: OD615, 48 h, at 10 µM, stronger effect = higher value
[11] = viability gain of MRP-1-high H69AR cells under doxorubicin, pilot screen, MRP-1 activator project, CellTiter-Glo, duplicate (AID 807;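 active = viability increase at or above a cutoff of the median across tested compounds plus 3 SD, cut at about 8.5% in these data, passing the limit was not always enough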;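 also: compound pretreatment 18-22 h then 72 h combined with doxorubicin; 0% = doxorubicin alone and 100% = vehicle without doxorubicin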); conditions: H69AR viability with doxorubicin, CellTiter-Glo luminescence; at 10 µM; stronger effect = higher value
[12] = growth suppression of PTEN-deleted HCT116, pilot screen, cell-based, HCT116 clonal line, CellTiter-Glo (AID 824;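 active = viability at or below 27.92% in each of two runs, the all-compound median minus 4 SD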;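 also: 0% = 20 µM Hyamine control and 100% = vehicle cell control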); conditions: 60 h, at 10 µM, stronger effect = lower value
[13] = inhibitors of the yeast RAM network, pilot screen, dse1pr::URA3 reporter, 5-FOA selection (AID 869;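 active = inhibition over a set limit, the all-compound mean plus 3 SD, in both replicate runs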;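 also: 0% = DMSO wells with no growth and 100% = 10 µM 1-NA-PP1 with full growth; RAM network block rescues cells from 5-FOA so hits raise OD615 growth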); conditions: S. cerevisiae dse1pr::URA3 5-FOA growth, OD615, 2 d; at 10 µM; stronger effect = higher value; strain carries analog-sensitive mutant Cbk1 kinase
[14] = RAM signaling pathway blockade in yeast – S. cerevisiae, Pdr1DBD-CYC8 efflux-inhibited sensitized strain, primary screen (AID 1298);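 also: 0% = DMSO untreated cells without growth and 100% = 10 µM 1-NA-PP1 full growth; higher means more yeast growth rescued from 5-FOA killing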; conditions: S. cerevisiae cbk1-as DSE1-URA3 strain, 5-FOA growth OD615, 2 d; at 50 µM; stronger effect = higher value
[15] = growth suppression of beta-catenin knockout HCT116, pilot screen, human colon tumor cells (AID 823;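 active = cell viability at or below a set limit in both duplicate runs, the limit being the all-compound median minus 4 SD, cut at about 23% in these data, passing the limit was not always enough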;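 also: 0% = wells killed by 20 µM Hyamine and 100% = untreated DMSO cell wells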); conditions: CellTiter-Glo, 60 h, at 10 µM, stronger effect = lower value
[16] = H69AR cells + 2 uM doxorubicin, measured here: viability with 2 uM doxorubicin, stronger effect = lower value
[17] = H69AR cells, compound alone cytotoxicity

CCOC(=O)c1[nH]c(C)c(C(=O)Nc2ccc(C)cc2C)c1C
22.2%: viability [6, 17]
inactive: Her2 level [2] 92% | viability [3] 91.5% | viability [4] 54.8% | differential viability (reversal) ([6]; H69AR cells + 2 uM doxorubicin) -28.5% | inhibition [7] -3.72% | inhibition [8] -3.5% | growth inhibition [9] -12.6% | growth inhibition [10] -5.29% | viability increase [11] -6.07% | viability [12] 32.8% | inhibition [13] 1.79% | RAM network inhibition [14] 0.04%
91.5%: viability [1]
active: viability [5] 22.2%
50.7%: viability [6, 16]

COc1ccc(C2C(C(=O)N3CCCC3)c3cc(OC)c(OC)cc3C(=O)N2C)cc1 (stereo not given)
inactive: Her2 level [2] 85.5% | viability [3] 88.5% | viability [4] 94.3% | viability [5] 102% | differential viability (reversal) ([6]; H69AR cells + 2 uM doxorubicin) 0.95% | inhibition [7] -7.95% | inhibition [8] -0.63% | growth inhibition [9] -8.59% | growth inhibition [10] -0.445% | viability increase [11] -1.15% | viability [12] 92.8% | inhibition [13] 0.655% | RAM network inhibition [14] 5.28%
102%: viability [6, 17]
88.5%: viability [1]
101%: viability [6, 16]

COCc1nnc(NC(=O)c2ccc(S(=O)(=O)N(C)c3ccccc3)cc2)o1
inactive: Her2 level [2] 107% | viability [3] 85% | viability [4] 66.6% | differential viability (reversal) ([6]; H69AR cells + 2 uM doxorubicin) -18.5% | inhibition [7] -3.87% | inhibition [8] -2.17% | growth inhibition [9] 3.04% | growth inhibition [10] 9.5% | viability increase [11] -5.06% | viability [15] 29.7% | inhibition [13] 0.19% | RAM network inhibition [14] 4.65%
62.2%: viability [6, 16]
active: viability [5] 43.7%
85%: viability [1]
43.7%: viability [6, 17]

CC(C)c1ccc(NC(=O)CCNS(=O)(=O)c2cccc3nonc23)cc1
95.3%: viability [6, 17]
inactive: Her2 level [2] 89% | viability [3] 98.5% | viability [4] 84.6% | viability [5] 95.3% | differential viability (reversal) ([6]; H69AR cells + 2 uM doxorubicin) 1.35% | inhibition [7] -8.9% | inhibition [8] -3.17% | growth inhibition [9] -7.97% | growth inhibition [10] -5.83% | viability increase [11] -1.42% | viability [12] 86.3% | inhibition [13] 0.265% | RAM network inhibition [14] 1.64%
93.9%: viability [6, 16]
98.5%: viability [1]

O=C1NC(=O)C(CC(=O)N(Cc2ccco2)C2(C(=O)NC3CCCC3)CCCCC2)N1 (stereo not given)
94.1%: viability [6, 16]
99.5%: viability [1]
inactive: Her2 level [2] 116% | viability [3] 99.5% | viability [4] 106% | viability [5] 92.6% | differential viability (reversal) ([6]; H69AR cells + 2 uM doxorubicin) -1.5% | inhibition [7] -7.95% | inhibition [8] -6.51% | growth inhibition [9] -7.63% | growth inhibition [10] -4.51% | viability increase [11] -3.06% | viability [12] 89% | inhibition [13] 0.975% | RAM network inhibition [14] -0.51%
92.6%: viability [6, 17]
